Experimental data reported in publication PMC7862700, “An all-to-all approach to the identification of sequence-specific readers for epigenetic DNA modifications on cytosine”.

How the values were obtained:
Assay in all cases: DAPPL (digital affinity profiling via proximity ligation, sequencing); 10 mM Tris-HCl pH 7.5, 50 mM NaCl, 1 mM DTT, 4% glycerol, room temperature, 30 min; GST-TFs on glutathione beads, 16-mer random dsDNA library, 0.1% formaldehyde crosslink after washing; high values mean tight binding
[1] = molecular target: T1, FLI1 (Homo sapiens, UniProt Q01543 1-452); conditions: protein: recombinant; tags: N-terminal GST; dsDNA, one strand shown
T1 sequence: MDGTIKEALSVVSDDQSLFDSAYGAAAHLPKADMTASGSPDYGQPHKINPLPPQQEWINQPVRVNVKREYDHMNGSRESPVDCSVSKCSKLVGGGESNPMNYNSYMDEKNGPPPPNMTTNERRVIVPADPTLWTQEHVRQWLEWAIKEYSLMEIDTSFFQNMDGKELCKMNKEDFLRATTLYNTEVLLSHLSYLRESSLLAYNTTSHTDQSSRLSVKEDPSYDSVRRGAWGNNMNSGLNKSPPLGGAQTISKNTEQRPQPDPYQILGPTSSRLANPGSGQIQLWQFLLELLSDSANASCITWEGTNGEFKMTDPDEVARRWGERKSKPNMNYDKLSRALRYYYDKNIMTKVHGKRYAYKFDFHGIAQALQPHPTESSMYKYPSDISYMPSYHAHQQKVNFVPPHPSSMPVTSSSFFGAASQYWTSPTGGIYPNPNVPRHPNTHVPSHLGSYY
In short: (§1)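 Pools of DNA-barcoded human transcription factors, expressed in yeast as GST fusions on glutathione beads and combined with a tag-only sample, were incubated with 200 nmole of a 16-mer random double-stranded DNA library. Incubation took 30 min at room temperature in Tris/NaCl/DTT/glycerol buffer and was followed by washing, 0.1% formaldehyde crosslinking, proximity ligation (BsaI/T4 ligase, 1 h, 37 °C), PCR amplification and sequencing on an Illumina NextSeq500. Binding signal is the ratio of a hexamer's read frequency for a factor to its frequency for the tag-only sample.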

[2] = molecular target: T2, ELK1 (Homo sapiens, UniProt P19419 1-428); conditions: protein: recombinant; tags: N-terminal GST; dsDNA, one strand shown
T2 sequence: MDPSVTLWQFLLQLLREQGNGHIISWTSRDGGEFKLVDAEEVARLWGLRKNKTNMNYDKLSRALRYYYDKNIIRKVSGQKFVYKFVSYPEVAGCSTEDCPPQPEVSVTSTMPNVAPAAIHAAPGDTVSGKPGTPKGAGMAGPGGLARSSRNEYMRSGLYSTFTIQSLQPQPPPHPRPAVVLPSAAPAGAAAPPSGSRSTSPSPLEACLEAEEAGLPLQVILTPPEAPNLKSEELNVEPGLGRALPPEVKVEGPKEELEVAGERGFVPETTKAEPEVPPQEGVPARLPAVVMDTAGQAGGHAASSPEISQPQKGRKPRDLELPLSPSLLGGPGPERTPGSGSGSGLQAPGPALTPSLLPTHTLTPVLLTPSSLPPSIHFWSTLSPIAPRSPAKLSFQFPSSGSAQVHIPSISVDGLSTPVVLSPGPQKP
In short: as §1

[3] = molecular target: T3, GABPA (Homo sapiens, UniProt Q06546 1-454); conditions: protein: recombinant; tags: N-terminal GST; dsDNA, one strand shown
T3 sequence: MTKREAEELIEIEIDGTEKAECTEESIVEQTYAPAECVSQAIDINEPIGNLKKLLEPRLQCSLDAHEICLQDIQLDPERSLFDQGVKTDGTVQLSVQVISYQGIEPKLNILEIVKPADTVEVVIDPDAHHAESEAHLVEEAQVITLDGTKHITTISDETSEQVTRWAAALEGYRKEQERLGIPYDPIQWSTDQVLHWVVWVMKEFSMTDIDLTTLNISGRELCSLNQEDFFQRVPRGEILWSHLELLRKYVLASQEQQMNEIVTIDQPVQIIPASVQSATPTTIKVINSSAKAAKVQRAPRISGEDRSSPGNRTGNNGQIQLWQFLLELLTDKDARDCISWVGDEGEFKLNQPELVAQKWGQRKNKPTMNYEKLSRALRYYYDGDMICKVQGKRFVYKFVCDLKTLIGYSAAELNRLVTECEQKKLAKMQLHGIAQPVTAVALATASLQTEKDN
In short: as §1

[4] = molecular target: T4, ERG (Homo sapiens, UniProt P11308 1-479); conditions: protein: recombinant; tags: N-terminal GST; dsDNA, one strand shown
T4 sequence: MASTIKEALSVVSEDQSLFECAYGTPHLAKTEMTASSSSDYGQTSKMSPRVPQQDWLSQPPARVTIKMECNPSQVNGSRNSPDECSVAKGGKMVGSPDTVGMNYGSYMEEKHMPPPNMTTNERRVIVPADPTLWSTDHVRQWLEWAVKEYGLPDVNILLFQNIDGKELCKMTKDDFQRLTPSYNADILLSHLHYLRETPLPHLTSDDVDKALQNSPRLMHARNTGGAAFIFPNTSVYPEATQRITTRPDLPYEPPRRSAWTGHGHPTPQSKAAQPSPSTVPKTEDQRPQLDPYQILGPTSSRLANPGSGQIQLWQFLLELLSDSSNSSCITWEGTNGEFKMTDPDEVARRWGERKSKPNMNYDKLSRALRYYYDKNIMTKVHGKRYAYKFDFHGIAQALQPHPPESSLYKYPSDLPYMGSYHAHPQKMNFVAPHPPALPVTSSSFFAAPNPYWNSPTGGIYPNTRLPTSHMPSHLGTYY
In short: as §1

[5] = molecular target: ELF1 (Homo sapiens, UniProt P32519 1-619); conditions: protein: recombinant; tags: N-terminal GST; dsDNA, one strand shown
In short: as §1

[6] = molecular target: T5, EHF (Homo sapiens, UniProt Q9NZC4 1-300); conditions: protein: recombinant; tags: N-terminal GST; dsDNA, one strand shown
T5 sequence: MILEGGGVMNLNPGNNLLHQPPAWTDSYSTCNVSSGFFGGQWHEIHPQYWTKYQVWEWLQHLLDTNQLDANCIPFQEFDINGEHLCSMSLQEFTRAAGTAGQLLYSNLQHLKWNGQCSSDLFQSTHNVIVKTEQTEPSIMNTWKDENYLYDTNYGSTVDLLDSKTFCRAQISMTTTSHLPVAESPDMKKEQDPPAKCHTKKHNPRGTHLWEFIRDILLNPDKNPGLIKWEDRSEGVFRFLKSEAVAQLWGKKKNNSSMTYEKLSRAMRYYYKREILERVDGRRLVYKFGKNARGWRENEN
In short: as §1

[7] = molecular target: SPI1 (Homo sapiens, UniProt P17947 1-270); conditions: protein: recombinant; tags: N-terminal GST; dsDNA, one strand shown
In short: as §1

[8] = molecular target: SPIB (Homo sapiens, UniProt Q01892 1-262); conditions: protein: recombinant; tags: N-terminal GST; dsDNA, one strand shown
In short: as §1

[9] = molecular target: T6, ELK3 (Homo sapiens, UniProt P41970 1-407); conditions: protein: recombinant; tags: N-terminal GST; dsDNA, one strand shown
T6 sequence: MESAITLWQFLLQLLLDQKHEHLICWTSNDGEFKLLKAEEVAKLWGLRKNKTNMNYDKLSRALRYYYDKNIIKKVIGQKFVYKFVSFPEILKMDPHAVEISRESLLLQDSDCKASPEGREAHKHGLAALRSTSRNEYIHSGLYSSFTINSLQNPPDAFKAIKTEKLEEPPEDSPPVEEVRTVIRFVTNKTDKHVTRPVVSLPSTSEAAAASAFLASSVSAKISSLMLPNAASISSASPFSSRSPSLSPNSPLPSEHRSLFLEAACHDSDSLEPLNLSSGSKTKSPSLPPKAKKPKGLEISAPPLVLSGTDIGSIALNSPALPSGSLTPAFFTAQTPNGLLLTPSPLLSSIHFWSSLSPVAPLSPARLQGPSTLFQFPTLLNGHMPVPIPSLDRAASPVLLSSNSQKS
In short: as §1

[10] = molecular target: T7, FEV (Homo sapiens, UniProt Q99581 1-238); conditions: protein: recombinant; tags: N-terminal GST; dsDNA, one strand shown
T7 sequence: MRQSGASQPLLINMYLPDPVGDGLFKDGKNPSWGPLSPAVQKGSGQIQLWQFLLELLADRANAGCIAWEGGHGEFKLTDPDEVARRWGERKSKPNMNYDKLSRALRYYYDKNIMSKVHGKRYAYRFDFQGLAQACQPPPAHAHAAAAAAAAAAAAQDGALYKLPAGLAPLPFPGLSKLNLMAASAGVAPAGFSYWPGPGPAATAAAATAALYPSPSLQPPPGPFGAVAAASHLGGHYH
In short: as §1

[11] = molecular target: ETV5 (Homo sapiens, UniProt P41161 1-510); conditions: protein: recombinant; tags: N-terminal GST; dsDNA, one strand shown
In short: as §1

[12] = molecular target: HSF1 (Homo sapiens, UniProt Q00613 1-529); conditions: protein: recombinant; tags: N-terminal GST; chain copies: 3; dsDNA, one strand shown
In short: as §1

[13] = molecular target: T8, SPIC (Homo sapiens, UniProt Q8N5J4 1-248); conditions: protein: recombinant; tags: N-terminal GST; dsDNA, one strand shown
T8 sequence: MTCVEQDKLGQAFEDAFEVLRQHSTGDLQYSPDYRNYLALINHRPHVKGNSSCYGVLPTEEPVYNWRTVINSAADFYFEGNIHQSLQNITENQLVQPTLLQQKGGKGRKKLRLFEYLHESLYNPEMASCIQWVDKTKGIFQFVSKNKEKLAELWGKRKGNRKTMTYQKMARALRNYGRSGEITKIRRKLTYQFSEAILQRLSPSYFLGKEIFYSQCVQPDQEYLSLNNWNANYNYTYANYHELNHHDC
In short: as §1

[14] = molecular target: ELF4 (Homo sapiens, UniProt Q99607 1-663); conditions: protein: recombinant; tags: N-terminal GST; dsDNA, one strand shown
In short: as §1

[15] = molecular target: T9, ELK4 (Homo sapiens, UniProt P28324-2 1-405); conditions: protein: recombinant; tags: N-terminal GST; dsDNA, one strand shown
T9 sequence: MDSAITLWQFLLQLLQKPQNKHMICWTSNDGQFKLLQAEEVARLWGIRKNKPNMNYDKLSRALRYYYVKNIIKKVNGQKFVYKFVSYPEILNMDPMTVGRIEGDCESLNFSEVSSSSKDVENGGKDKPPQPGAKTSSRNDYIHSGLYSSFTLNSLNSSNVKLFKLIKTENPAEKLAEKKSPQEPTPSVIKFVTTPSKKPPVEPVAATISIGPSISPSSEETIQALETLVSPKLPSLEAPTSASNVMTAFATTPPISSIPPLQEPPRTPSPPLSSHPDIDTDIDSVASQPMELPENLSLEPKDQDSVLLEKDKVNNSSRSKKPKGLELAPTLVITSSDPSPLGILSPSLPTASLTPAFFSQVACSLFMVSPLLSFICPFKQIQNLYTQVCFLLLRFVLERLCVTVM
In short: as §1

[16] = molecular target: T10, ETV2 (Homo sapiens, UniProt O00321 1-342); conditions: protein: recombinant; tags: N-terminal GST; dsDNA, one strand shown
T10 sequence: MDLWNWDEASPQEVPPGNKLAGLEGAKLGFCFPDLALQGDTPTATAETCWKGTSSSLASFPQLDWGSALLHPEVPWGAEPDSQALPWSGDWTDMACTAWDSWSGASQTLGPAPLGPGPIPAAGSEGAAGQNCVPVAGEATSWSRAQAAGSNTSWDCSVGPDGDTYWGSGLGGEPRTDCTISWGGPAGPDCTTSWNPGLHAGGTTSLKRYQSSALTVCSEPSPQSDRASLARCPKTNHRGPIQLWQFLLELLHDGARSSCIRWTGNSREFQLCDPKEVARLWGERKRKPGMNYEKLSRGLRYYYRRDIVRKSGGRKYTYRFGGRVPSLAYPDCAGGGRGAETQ
In short: as §1

[17] = molecular target: T11, ELF3 (Homo sapiens, UniProt P78545 1-371); conditions: protein: recombinant; tags: N-terminal GST; dsDNA, one strand shown
T11 sequence: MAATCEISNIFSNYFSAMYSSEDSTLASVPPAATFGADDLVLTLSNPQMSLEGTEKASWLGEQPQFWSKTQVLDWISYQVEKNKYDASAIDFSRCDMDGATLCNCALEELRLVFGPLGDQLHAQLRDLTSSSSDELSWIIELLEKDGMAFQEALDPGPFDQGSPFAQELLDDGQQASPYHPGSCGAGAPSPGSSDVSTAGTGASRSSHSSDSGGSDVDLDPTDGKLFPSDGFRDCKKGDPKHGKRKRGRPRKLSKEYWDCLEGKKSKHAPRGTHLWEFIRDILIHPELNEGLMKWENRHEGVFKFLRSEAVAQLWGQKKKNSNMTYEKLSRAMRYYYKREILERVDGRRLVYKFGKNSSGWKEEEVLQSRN
In short: as §1

[18] = molecular target: CRX (Homo sapiens, UniProt O43186 1-299); conditions: protein: recombinant; tags: N-terminal GST; dsDNA, one strand shown
In short: as §1

[19] = molecular target: ETV1 (Homo sapiens, UniProt P50549 1-477); conditions: protein: recombinant; tags: N-terminal GST; dsDNA, one strand shown
In short: as §1

ELF4, sequence (Q99607 whole entry): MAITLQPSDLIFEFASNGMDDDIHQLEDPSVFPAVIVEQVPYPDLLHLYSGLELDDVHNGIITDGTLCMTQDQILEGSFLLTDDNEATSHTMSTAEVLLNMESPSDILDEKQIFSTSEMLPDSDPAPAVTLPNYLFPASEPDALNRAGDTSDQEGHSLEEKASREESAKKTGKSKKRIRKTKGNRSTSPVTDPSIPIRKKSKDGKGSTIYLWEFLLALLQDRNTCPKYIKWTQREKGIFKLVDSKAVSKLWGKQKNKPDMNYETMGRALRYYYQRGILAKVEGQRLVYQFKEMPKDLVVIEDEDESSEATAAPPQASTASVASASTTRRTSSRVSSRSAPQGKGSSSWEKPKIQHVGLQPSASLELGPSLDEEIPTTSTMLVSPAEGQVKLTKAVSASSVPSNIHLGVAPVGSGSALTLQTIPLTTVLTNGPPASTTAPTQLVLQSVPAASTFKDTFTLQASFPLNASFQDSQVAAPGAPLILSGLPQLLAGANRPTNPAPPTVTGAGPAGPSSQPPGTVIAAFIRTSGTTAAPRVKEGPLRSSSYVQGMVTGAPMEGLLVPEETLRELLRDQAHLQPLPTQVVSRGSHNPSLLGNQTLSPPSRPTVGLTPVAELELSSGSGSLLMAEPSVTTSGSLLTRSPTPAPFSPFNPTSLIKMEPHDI
HSF1, sequence (Q00613 whole entry): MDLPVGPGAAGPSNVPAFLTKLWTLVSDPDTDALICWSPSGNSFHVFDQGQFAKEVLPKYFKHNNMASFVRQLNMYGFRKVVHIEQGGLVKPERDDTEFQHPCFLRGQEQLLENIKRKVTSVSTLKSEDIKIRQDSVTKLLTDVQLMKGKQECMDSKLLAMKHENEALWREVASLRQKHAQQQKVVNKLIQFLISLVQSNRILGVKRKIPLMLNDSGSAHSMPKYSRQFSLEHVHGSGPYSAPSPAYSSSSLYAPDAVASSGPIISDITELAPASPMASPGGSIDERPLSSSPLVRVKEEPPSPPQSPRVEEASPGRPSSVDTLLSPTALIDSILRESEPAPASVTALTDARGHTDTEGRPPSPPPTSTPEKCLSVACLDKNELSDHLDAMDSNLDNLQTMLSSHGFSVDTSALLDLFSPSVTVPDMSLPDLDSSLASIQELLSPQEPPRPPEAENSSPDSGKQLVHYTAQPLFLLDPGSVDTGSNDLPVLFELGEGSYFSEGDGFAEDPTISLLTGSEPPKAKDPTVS
ETV5, sequence (P41161 whole entry): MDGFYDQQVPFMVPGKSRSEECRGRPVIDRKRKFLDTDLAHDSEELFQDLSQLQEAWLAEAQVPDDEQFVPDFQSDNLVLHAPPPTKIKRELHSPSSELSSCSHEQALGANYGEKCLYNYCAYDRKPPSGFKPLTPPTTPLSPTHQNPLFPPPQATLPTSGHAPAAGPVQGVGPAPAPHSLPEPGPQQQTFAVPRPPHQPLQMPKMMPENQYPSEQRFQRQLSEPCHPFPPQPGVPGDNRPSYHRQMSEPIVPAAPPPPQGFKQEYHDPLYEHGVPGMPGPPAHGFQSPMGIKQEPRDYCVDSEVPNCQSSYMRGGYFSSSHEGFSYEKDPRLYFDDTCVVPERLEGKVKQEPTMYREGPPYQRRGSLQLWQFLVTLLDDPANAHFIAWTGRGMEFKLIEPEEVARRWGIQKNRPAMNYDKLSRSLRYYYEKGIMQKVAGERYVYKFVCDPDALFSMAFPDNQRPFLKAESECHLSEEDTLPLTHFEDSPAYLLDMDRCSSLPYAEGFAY
SPIB, sequence (Q01892 whole entry): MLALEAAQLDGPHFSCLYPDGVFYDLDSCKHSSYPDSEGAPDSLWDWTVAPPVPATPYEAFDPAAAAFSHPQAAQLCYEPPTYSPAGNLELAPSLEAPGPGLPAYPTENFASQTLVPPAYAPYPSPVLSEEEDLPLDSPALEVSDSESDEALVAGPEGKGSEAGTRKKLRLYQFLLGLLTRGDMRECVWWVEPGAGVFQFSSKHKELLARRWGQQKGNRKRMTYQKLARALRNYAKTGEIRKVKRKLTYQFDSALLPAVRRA
ETV1, sequence (P50549 whole entry): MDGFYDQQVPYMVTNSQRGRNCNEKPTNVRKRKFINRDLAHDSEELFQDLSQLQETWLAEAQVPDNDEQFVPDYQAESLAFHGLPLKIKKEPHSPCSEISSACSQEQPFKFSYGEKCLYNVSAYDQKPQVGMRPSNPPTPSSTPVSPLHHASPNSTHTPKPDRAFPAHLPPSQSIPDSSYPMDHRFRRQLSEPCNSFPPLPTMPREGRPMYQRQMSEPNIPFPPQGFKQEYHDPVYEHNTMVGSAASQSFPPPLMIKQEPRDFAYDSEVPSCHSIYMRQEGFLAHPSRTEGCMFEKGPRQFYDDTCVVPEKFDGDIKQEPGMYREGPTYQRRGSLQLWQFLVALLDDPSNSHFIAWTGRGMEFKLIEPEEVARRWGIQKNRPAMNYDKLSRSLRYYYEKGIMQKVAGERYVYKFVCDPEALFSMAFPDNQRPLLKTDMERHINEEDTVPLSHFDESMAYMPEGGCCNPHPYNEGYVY
CRX, sequence (O43186 whole entry): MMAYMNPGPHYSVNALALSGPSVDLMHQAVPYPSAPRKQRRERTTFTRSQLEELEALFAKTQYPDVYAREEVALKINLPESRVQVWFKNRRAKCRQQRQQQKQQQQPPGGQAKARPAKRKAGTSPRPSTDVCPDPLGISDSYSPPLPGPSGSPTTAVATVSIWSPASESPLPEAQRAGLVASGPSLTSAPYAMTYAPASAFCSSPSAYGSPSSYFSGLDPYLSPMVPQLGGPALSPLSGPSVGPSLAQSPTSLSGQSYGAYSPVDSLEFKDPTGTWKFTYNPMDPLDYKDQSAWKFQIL
ELF1, sequence (P32519 whole entry): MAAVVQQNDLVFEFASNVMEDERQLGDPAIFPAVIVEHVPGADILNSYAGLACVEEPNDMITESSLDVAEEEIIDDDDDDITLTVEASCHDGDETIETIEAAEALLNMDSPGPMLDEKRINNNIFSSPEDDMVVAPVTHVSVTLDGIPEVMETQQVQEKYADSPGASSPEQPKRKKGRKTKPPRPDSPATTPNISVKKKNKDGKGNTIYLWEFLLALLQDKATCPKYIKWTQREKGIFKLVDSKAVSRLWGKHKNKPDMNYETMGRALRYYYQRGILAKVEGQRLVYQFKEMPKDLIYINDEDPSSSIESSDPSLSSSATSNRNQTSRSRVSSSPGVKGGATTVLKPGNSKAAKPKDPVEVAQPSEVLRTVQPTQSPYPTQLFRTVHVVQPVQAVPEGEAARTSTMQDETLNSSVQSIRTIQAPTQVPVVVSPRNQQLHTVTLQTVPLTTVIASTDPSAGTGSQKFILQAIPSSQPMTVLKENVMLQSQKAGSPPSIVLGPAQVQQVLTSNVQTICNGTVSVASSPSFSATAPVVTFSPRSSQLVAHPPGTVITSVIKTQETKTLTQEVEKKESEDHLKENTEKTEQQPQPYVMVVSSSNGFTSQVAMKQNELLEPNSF

TGCGCT
binding signal [1]: 1.27 fold enrichment (6-mer frequency, TF over GST control)
binding signal [2]: 1.3 fold enrichment (6-mer frequency, TF over GST control)
binding signal [3]: 1.13 fold enrichment (6-mer frequency, TF over GST control)
binding signal [4]: 1.25 fold enrichment (6-mer frequency, TF over GST control)
binding signal [5]: 1.19 fold enrichment (6-mer frequency, TF over GST control)
binding signal [6]: 1.25 fold enrichment (6-mer frequency, TF over GST control)
binding signal [7]: 1.11 fold enrichment (6-mer frequency, TF over GST control)
binding signal [8]: 1.31 fold enrichment (6-mer frequency, TF over GST control)
binding signal [9]: 1.25 fold enrichment (6-mer frequency, TF over GST control)
binding signal [10]: 1.25 fold enrichment (6-mer frequency, TF over GST control)
binding signal [11]: 1.28 fold enrichment (6-mer frequency, TF over GST control)
binding signal [12]: 1.07 fold enrichment (6-mer frequency, TF over GST control)
binding signal [13]: 1.24 fold enrichment (6-mer frequency, TF over GST control)
binding signal [14]: 1.19 fold enrichment (6-mer frequency, TF over GST control)
binding signal [15]: 1.46 fold enrichment (6-mer frequency, TF over GST control)
binding signal [16]: 1.35 fold enrichment (6-mer frequency, TF over GST control)
binding signal [17]: 1.04 fold enrichment (6-mer frequency, TF over GST control)
binding signal [18]: 1.2 fold enrichment (6-mer frequency, TF over GST control)
binding signal [19]: 1.17 fold enrichment (6-mer frequency, TF over GST control)
